Data on 24 compounds can be found in PubChem BioAssay (NCI).

The panel holds about 83,000 compounds, 20% with a hit somewhere; the sample as a whole holds those more often.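 Activity criterion: percent growth below 10, measured after cells in 96-well plates were exposed to a single compound concentration for 48 hours.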 Values without a mark were called inactive. Activity calls are given as the source filed them.

Holding throughout (assay): NCI-60 one-dose screen, 48 h (100 = growth as untreated, 0 = no growth, -100 = all killed)
Conditions in all cases: 10 µM unless noted

Test [1] concerns DU-145 prostate.
Test [2] relates to K-562 leukemia.
Test [3] concerns MALME-3M melanoma.
For test [4], the system named is MDA-MB-231 breast.
The subject of test [5] is RXF 393 renal.
Test [6] relates to SF-268 CNS.
The subject of test [7] is SF-295 CNS.
Test [8] concerns SF-539 CNS.
The test system of test [9] is UACC-257 melanoma.
Test [10] relates to M14 melanoma.

Turning to `O=C(COc1cccc(/C=C2\CSc3ccccc3C2=O)c1)Nc1nccs1`, the growth in test [1] is 106%; in test [2], -58.1% (active); in test [3] it was 16.9%; in test [4], 80.6%; in [5], 71%; in [6] it was 43.5%. Further, the growth was 115% in test [7], 75.3% in [8], 86% in [9] and 39.1% in test [10].
As for `Cn1ncc2c(=O)nc3c(-c4ccccc4)n[nH]n3c21`, the growth in test [1] was 101%; in test [2], 119%; in [3] it was 98.6%; in test [4], 102%; in test [5], 121%; in test [6], 101%. The values for the growth in test [7], in test [8] and in [9] were 84.5%, 96.2% and 98.7%, respectively.
For the compound `Cc1nc2ccccc2n1C(=O)C[C@@H]1NC(=S)NC1=O`, the growth in test [1] was 109%; in test [2] it was 107%; in test [3], 83.8%; in test [4] it was 95.8%; in [5] it was 108%; in [6], 95.1%. The results for the growth in [7], in test [8] and in [9] were 98.4%, 98.6% and 86.9%, respectively.
Regarding `Cc1cc(C)nc(SC2=C(Nc3cccc(Cl)c3)C(=O)N(Cc3ccccc3)C2=O)n1`, the growth was 79.6% [30 µM] in test [1]; 51.8% [30 µM] in test [2]; 91.9% [30 µM] in test [3]; 61.2% [30 µM] in test [4]; 72.6% [30 µM] in test [5]; 66.8% [30 µM] in test [6]. Moreover, the growth in [7] was -12.3% [30 µM] (active); in test [8], 69.7% [30 µM]; in test [9], 71.7% [30 µM].
In the case of `O=C1c2cccc3cccc(c23)C(=O)N1CCCCN1CCN(CCCCOc2ccc(-c3nc4ccc(N5CCOCC5)cc4[nH]3)cc2)CC1`, the growth in [1] is 77.2%; in test [2], 57.1%; in [3] it was 86.5%; in test [4] it was 91.6%; in test [5], 24.1%; in test [6], 68.6%. The growth in test [7] is 74.7%; in test [8], 106%; in [9] it was 96.6%.
In the case of `Cc1ccc(NC(=O)C2CCC(CN3CCN(C)CC3)CC2)cc1Nc1nccc(-c2cccnc2)n1` (centres undefined), the growth was 100% in [1]; 58.3% in test [2]; 104% in test [3]; 101% in test [4]; 96% in test [5]; 100% in test [6]. The values for the growth in test [7], in [8] and in [9] were 101%, 63.4% and 115%, respectively.
For the compound `COc1ccc(-c2cc(=O)c3c(OC)c4ccoc4cc3o2)cc1`, the growth was 106% in test [1]; 88.2% in test [2]; 113% in test [3]; 91.7% in [4]; 107% in [5]; 97.9% in test [6]. The growth is 40.7% in [7], 105% in test [8] and 107% in test [9].
On to `Cc1ccc2oc(=O)cc(C3c4ccc([nH]4)C(c4cc(=O)oc5ccc(C)cc45)c4ccc([nH]4)C(c4cc(=O)oc5ccc(C)cc45)c4ccc([nH]4)C(c4cc(=O)oc5ccc(C)cc45)c4ccc3[nH]4)c2c1` (centres undefined), for which the growth in [1] is -46.3% (active); in test [2], -26% (active); in test [3], -35.1% (active); in [4], -53.8% (active); in [5], -87.3% (active); in [6], -39.5% (active). Moreover, the growth is -78.2% (active) in test [7], -75.1% (active) in [8] and -67.7% (active) in test [9].
Consider `C=C(C)[C@@H]1CC[C@]2(C(=O)OC)CC[C@]3(C)[C@H](CC[C@@H]4[C@@]5(C)C/C(=C/c6ccc(OC)cc6)C(=O)C(C)(C)[C@@H]5CC[C@]43C)[C@@H]12`, for which the growth is 91.1% in [1]; 3.32% (active) in [2]; 99.7% in [3]; 108% in [4]; 66.9% in test [5]; 90.7% in [6]. For the same compound, the growth in [7] is 99.9%; in [8], 90.3%; in [9], 104%.
With `O=S(=O)(Nc1ccc(NS(=O)(=O)c2ccccc2)c(Cl)c1)c1ccccc1`, the growth in test [1] is 109%; in [2] it was 95.4%; in [3] it was 103%; in [4] it was 104%; in test [5], 108%; in [6] it was 101%. For the same compound, the growth was 94.6% in test [7], 105% in test [8] and 103% in test [9].
Turning to `CCOC(=O)c1csc(NC(=O)COc2cccc(/C=C3\CSc4ccccc4C3=O)c2)n1`, the growth in test [1] was 87.1%; in test [2] it was -64.3% (active); in test [3], -52.6% (active); in test [4], 59.2%; in test [5] it was 64.9%; in test [6], -37.2% (active). Moreover, the growth was 93.7% in [7], -89.1% (active) in test [8], 84.5% in [9] and -58.5% (active) in test [10].
On to `COc1cc2nc(N3CCCC3)nc(NCC3CCCCC3)c2cc1OC`, for which the growth in [1] is 36.2%; in test [2], -9.67% (active); in test [3], -87.8% (active); in test [4], -39.9% (active); in test [5] it was -84% (active); in test [6], 74.4%. The growth is -70.9% (active) in test [7], -84.2% (active) in [8] and -82.8% (active) in [9].
As for `COc1cc(-c2nc3ccccc3[nH]2)ccc1OCc1nnc(-c2ccc(CC(C)C)cc2)o1`, the growth in [1] was 94%; in [2], 76%; in [3], 89.9%; in test [4], 93.4%; in [5] it was 71.2%; in test [6], 99.9%. The growth was 99.3% in [7], 105% in test [8] and 104% in test [9].
Turning to `Cc1[nH]c(-c2ccc3cc[nH]c3c2)c2c1C(=O)CCCC2`, the growth in [1] was 79.1%; in [2] it was 26.2%; in [3] it was 56.2%; in [4], 43.2%; in [5], 68.1%; in test [6], 64.8%. The growth was 38.8% in [7], 48.6% in test [8], 47.7% in test [9] and 51.6% in [10].
Turning to `CON1C(=O)CC[C@]2(C)[C@H]3CC[C@@H]4C([C@@]5(C)CCC(=O)O5)CC[C@@]4(C)[C@]3(C)CC[C@H]2C1(C)C` (some centres undefined), the growth in test [1] is 107%; in test [2], 83%; in test [3], 105%; in [4], 96.5%; in test [5], 98%; in test [6], 97.4%. For the same compound, the growth is 104% in test [7], 99.8% in test [8], 107% in [9] and 97% in test [10].
In the case of `N=C(N)c1ccc(-c2ccc(-c3ccc4ccccc4c3)s2)s1`, the growth in test [1] was -85.4% (active); in test [2], -47.2% (active); in test [3], 85.9%; in test [4] it was -36.8% (active); in test [5] it was -55.1% (active); in test [6], -6.87% (active). The growth in [7] is 22.3%; in test [8], 73.8%; in test [9] it was 77%; in test [10], 39.7%.
In the case of `Cc1cc(C)c2nc3nc(C)cc(C)c3c(N)c2c1`, the growth in test [1] was 15.5%; in test [2] it was 10% (active); in [3], 24%; in [4], 30.2%; in test [5], 42.5%; in [6] it was 19.7%. In addition, the growth in test [7] was 29.6%; in test [8], 14.1%; in [9], 40.2%; in test [10] it was 34.1%.
As to `Cn1cc(C(=O)c2nc(-c3c[nH]c4ccc(F)cc34)no2)c2cc(F)ccc21`, the growth in [1] is 101%; in test [2], 66.1%; in test [3] it was 87.3%; in test [4], 108%; in test [5], 108%; in test [6], 96%. In addition, the growth in test [7] was 98%; in test [8], 95.1%; in test [9], 99.2%; in test [10], 97%.
For `Cc1ccccc1COc1ccc(-c2onc(C)c2-c2ccc(Cl)cc2)cc1`, the growth in test [1] was 77.4%; in [2], 14.4%; in [3], 59.8%; in [4], 90.8%; in test [5], 70.2%; in [6], 75.6%. Besides, the growth in test [7] is 49.4%; in [8], 63.5%; in test [9], 70.9%; in test [10], 32.2%.
For `CNC(=O)c1cc(Oc2ccc(NC(=O)Nc3ccc(Cl)c(OC(F)(F)F)c3)c(F)c2)ccn1`, the growth was 56.7% in [1]; 6.83% (active) in [2]; 1.66% (active) in test [3]; 35.3% in [4]; 82.3% in test [5]; 45.2% in test [6]. The growth in [7] is 21.3%; in [8], 50.6%; in test [9], 1.86% (active); in [10], 4.35% (active).
For the compound `COc1ccc(CCNc2nc3c(c(=O)n(Cc4ccc(Br)cc4)c(=O)n3C)n2C)cc1OC`, the growth was 107% in test [1]; 69.8% in test [2]; 87.2% in [3]; 81.9% in test [4]; 120% in [5]; 92.6% in test [6]. Besides, the growth in [7] was 89.1%; in test [8], 88.5%; in [9], 92.4%; in [10], 101%.
Take `CNC(=O)c1cc(Oc2ccc(NC(=O)Nc3ccc(Cl)c(SC)c3)c(F)c2)ccn1`: the growth was 72.1% in [1]; 18.1% in test [2]; 27.5% in test [3]; 50.1% in [4]; 85.9% in [5]; 50.6% in test [6]. In addition, the growth is 34% in test [7], 47.3% in test [8], 28.1% in test [9] and 29.7% in test [10].
In the case of `C#CCOc1ccc2ncnc(N3CCC(NC(=O)CCl)CC3)c2c1`, the growth in test [1] is 72.8% [8.25 µM]; in [2], 81.5% [8.25 µM]; in test [3], 83.9% [8.25 µM]; in [4] it was 96.1% [8.25 µM]; in test [5] it was 16% [8.25 µM]; in [6], 49.1% [8.25 µM]. The growth is 109% [8.25 µM] in [7], 74.6% [8.25 µM] in test [8], 79.7% [8.25 µM] in [9] and 72.8% [8.25 µM] in [10].
In the case of `Cn1cc(-c2nonc2-c2cn(C)c3ccc(F)cc23)c2cc(F)ccc21`, the growth in test [1] was 81.1%; in test [2] it was 12.6%; in test [3], 49.5%; in test [4], 82.3%; in test [5] it was 46.7%; in test [6] it was 71.3%. The growth in test [7] was 56.4%; in test [8], 66.1%; in test [9] it was 71.7%; in [10] it was 31.4%.
